From PubChem BioAssay AID624296 (National Center for Advancing Translational Sciences (NCATS), 2012) come the findings set out here.

Structures are written as SMILES. Screen size: about 350,000 compounds; about 9,900 (2.8%) were called active. Inconclusive results (about 15%) are left out. The call rests on the fitted dose curve; in most records, active means well fitted activation curve with a large enough effect; inconclusive means small, poorly fitted or top-dose-only effect; inactive means no such curve, though single readings can be large or run the other way. The list comes from a sample in which actives are over-represented; it also holds similar structures and randomly drawn compounds. A call without a number means that no potency is given here.
Potency means the concentration at half of the fitted maximal effect.

This test can be described thus: A quantitative high throughput screen for small molecules that induce DNA re-replication in MCF 10a normal breast cells. Further: nearly all actives have a fitted effect of over 50% in size. As to conditions: MCF 10A DNA re-replication, Hoechst nuclear intensity, 48 h; series mostly up to 46.1 µM.
`CC(C)c1nnc(NC(=O)C2CCCN2S(=O)(=O)c2ccc(Cl)cc2)s1` (centres undefined): the Potency entry is “inactive”.

In the case of `CCOc1ccccc1NC(=S)C(=C([O-])c1ccc2c(c1)OCCO2)[n+]1ccc(CC)cc1`, the Potency was 2.59 µM (active).

Take `CC(=O)c1ccc(NC(=O)c2sc3nc4n(c(=O)c3c2C)CCCCC4)cc1`: the Potency entry was “inactive”.

Turning to `CCN(CC)CCCNC(=O)c1ccc2c(=O)n(Cc3ccc4c(c3)OCO4)c(=S)[nH]c2c1`, the Potency was 23.1 µM (active).

Take `COC(C[C@@H]1O[C@@H]1C(=O)[C@H](C)OCc1ccccc1)OC`: the Potency result was “inactive”.

As for `COc1ccc(/C(C)=N/NC(=O)CCC(=O)Nc2ccc(Cl)cc2Cl)c(OC)c1`, the Potency entry was “inactive”.

Turning to `COc1ccc(CCC(C)N2CCc3ccccc3C2)cc1` (centres undefined), the Potency entry is “inactive”.

For `Cc1csc(SCC(=O)N(c2ccccc2)C(C)C)n1`, the Potency result is “inactive”.

Consider `CN(C(=O)c1cccc(NC(=O)Cc2ccc(NC(=O)C3CCCN(C(=O)C4CCCC4)C3)cc2)c1)C1CCC1` (centres undefined), for which the Potency entry is “inactive”.

In the case of `CCN(C(=O)CSc1nnnn1-c1ccc(OC)cc1)C1CCS(=O)(=O)C1` (centres undefined), the Potency result was “inactive”.

For `O=C(Nc1ccncc1)c1ccc(Cl)c([N+](=O)[O-])c1`, the Potency entry is “inactive”.

`COc1ccc(Cl)cc1C(=O)NNC(=S)NC(=O)/C=C/c1ccco1`: the Potency result is “inactive”.

Regarding `CCN=C1SC(CC(=O)Nc2ccc(C)cc2)C(=O)N1CC` (centres undefined), the Potency result was “inactive”.

Consider `CCOC(=O)Cc1csc(SCC(=O)Nc2ccc(C)cc2F)n1`, for which the Potency entry was “inactive”.

As for `COc1ccc(S(=O)(=O)N2CCOCC2)cc1NC(=O)CC1CC2CCC1C2` (centres undefined), the Potency entry was “inactive”.

With `COc1ccc(/C=N/NC(=O)c2ccc3c(c2)OCCO3)c(OC)c1`, the Potency entry is “inactive”.

Regarding `CCn1nc(C)c(NC(=O)/C=C/c2ccc(OC)c(COc3ccc(Br)cc3)c2)c1C`, the Potency was 8.2 µM (active).

Regarding `Cc1ccc(S(=O)(=O)C2(S(=O)(=O)c3ccc(C)cc3)CCCC2)cc1`, the Potency was 8.2 µM (active).

For `Cc1ccc(C)c(S(=O)(=O)N(C)c2ccc(OC(=O)C3CCN(C(=O)c4ccc(F)cc4)CC3)cc2)c1`, the Potency entry is “inactive”.

`NC(=O)c1c(Nc2nc3c(F)cccc3s2)sc2c1CCCC2`: the Potency is 20.6 µM (active).

As for `Cc1ccsc1C(=O)OCC(=O)NCCc1ccccc1`, the Potency result was “inactive”.

For `COc1ccc(C(=O)NCc2ccccc2C)cc1S(=O)(=O)NC1CCCC1`, the Potency entry was “inactive”.

`CN(CC(=O)Nc1ccc(F)c(F)c1F)C(=O)C1CC(=O)N(C2CCCC2)C1` (centres undefined): the Potency result was “inactive”.

`Cn1cc(/C=C/c2nc3ccccc3c(=O)n2-c2cccc([N+](=O)[O-])c2)c2ccccc21`: the Potency entry is “inactive”.

As to `COc1ccccc1CCNC(=O)C(=O)NCCC1CCCCN1S(=O)(=O)c1cccs1` (centres undefined), the Potency result is “inactive”.

Take `O=C1CCCCC1C(=O)c1ccccc1` (centres undefined): the Potency result is “inactive”.

Regarding `O=C(NCc1ccccc1CN1CCCC1)c1cccc(S(=O)(=O)Nc2ccc(F)cc2)c1`, the Potency result is “inactive”.

In the case of `CCCN(CC1CC1)C(=O)COC(=O)c1ccc(C)cc1O`, the Potency result was “inactive”.

As to `Cc1coc2c(O)cc3c(c12)OC1(N2CCCCC2)C(=O)NCCCC31` (centres undefined), the Potency is 18.4 µM (active).

Take `Cc1ccc(NNC(=O)c2c(F)cccc2Cl)cc1Cl`: the Potency result is “inactive”.

For the compound `O=C(/C=C/c1ccccc1)c1ccccc1O`, the Potency is 20.6 µM (active).

Take `Cc1c(O)c(C)c2c(c1O)C(=O)C[C@@H](c1ccccc1)O2`: the Potency entry was “inactive”.

In the case of `COc1ccc2oc(N)nc2c1`, the Potency result is “inactive”.

As to `Cc1ccc(CCNC(=O)c2ccc3nc4ccccc4c(=O)n3c2)cc1`, the Potency result is “inactive”.

As for `CSc1nc(-c2ccccc2)nc(C(Cl)Cl)n1`, the Potency is 2.59 µM (active).

For the compound `CC[C@]12c3[nH]c4cc(CCC(=O)N(C)C)ccc4c3CCN1C(=O)[C@@H](CC(=O)NCCCN(C)C)C[C@@H]2C(=O)N1CCN(C(=O)c2ccco2)CC1`, the Potency entry is “inactive”.

Take `Cc1ccc(C(=O)O)c(NC=O)c1OCc1ccccc1`: the Potency result was “inactive”.

On to `N#Cc1c(C(F)(F)F)cc(-c2ccc(Cl)cc2)nc1SCC(=O)O`, for which the Potency result was “inactive”.

`COc1cc(/C=C/CNC[C@H]2O[C@@H](n3cnc(C(N)=O)n3)[C@H](O)[C@@H]2O)ccc1O`: the Potency entry was “inactive”.

`Cc1cc(OCCCC(=O)Nc2cc(S(=O)(=O)N3CCOCC3)ccc2N2CCOCC2)ccc1Cl`: the Potency entry was “inactive”.

For the compound `Cn1ccc(NC(=O)Nc2ccc(Cl)cc2)n1`, the Potency entry was “inactive”.

Consider `O=C(C/C(=N\NC(=O)c1ccccc1Br)C(F)(F)F)c1cccs1`, for which the Potency was 11.6 µM (active).

Consider `CC(=O)n1cc([C@@H]2C=C(C(=O)N3CCN(Cc4ccc5c(c4)OCO5)CC3)O[C@H](OCc3ccc(CO)cc3)C2)c2ccccc21`, for which the Potency was 13 µM (active).

Turning to `Cc1csc(=O)n1CCC(=O)OCC(=O)NNC(=O)c1ccc(Br)cc1`, the Potency entry is “inactive”.

On to `CCCOc1ccc(C(=O)CCC(=O)OC(C)C(=O)Nc2ccc(NC(C)=O)cc2)cc1` (centres undefined), for which the Potency result is “inactive”.

In the case of `O=C(CN1C(=O)c2cccc3cccc1c23)Nc1ccccc1`, the Potency was 20.6 µM (active).

For `COc1ccc(/C=N/NC(=O)c2cccc(C(F)(F)F)c2)cc1`, the Potency entry was “inactive”.

In the case of `CN1CCN(c2ccc(NC(=O)c3cc(Cl)c4c(c3)OCCO4)cc2)CC1`, the Potency result was “inactive”.

As for `CN(C(=O)c1cccc(NC(=O)Cc2ccc(NC(=O)C3CCCN(C(=O)C4CC4)C3)cc2)c1)C1CC1` (centres undefined), the Potency result is “inactive”.

As to `CC(C)C[C@H]1CN([C@@H](CC(C)C)CN2CCC[C@@H]2CN2C(=O)C(=O)NC[C@@H]2Cc2ccccc2)C(=O)C(=O)N1CCc1ccccc1`, the Potency entry was “inactive”.

Turning to `O=C(OC12CC3CC(CC(C3)C1)C2)c1ccc(NCc2cc(O)ccc2O)cc1`, the Potency result is “inactive”.

For the compound `O=C(c1ccc(Cl)nc1)N1CCN(S(=O)(=O)c2ccc3c(c2)OCCO3)CC1`, the Potency entry is “inactive”.

In the case of `C=CCOC(=O)C1=C(C)NC(SCC(=O)OCC)=C(C#N)C1c1ccc(C)cc1` (centres undefined), the Potency result is “inactive”.

In the case of `COc1ccc(C2C(C#N)=C(N)Oc3cc(N)ccc32)cc1OC` (centres undefined), the Potency was 18.4 µM (active).

With `COc1ccc(CNC(=O)c2ccc(NS(=O)(=O)c3ccc4[nH]c(=O)[nH]c4c3)cc2)cc1OC`, the Potency entry was “inactive”.

Consider `CCOC(=O)c1sc(=S)n2c1[nH]c(=O)c1ccc(C(=O)OC)cc12`, for which the Potency result is “inactive”.

Take `COC(=O)c1ccc2c(=O)n(CC3CCCO3)c(=S)[nH]c2c1` (centres undefined): the Potency is 23.1 µM (active).

For `CN1CCN(c2ccc(NC(=O)c3ccccc3)cc2)CC1`, the Potency entry was “inactive”.

Regarding `CCCn1c(C(C)Nc2nc(-c3ccc(C)cc3)cs2)nc2cc(Cl)c(N3CCCCC3)cc21` (centres undefined), the Potency result is “inactive”.

As for `Cc1cc(C(=O)NC2CC(C)(C)Cc3c2cnn3-c2ccccc2)n[nH]1` (centres undefined), the Potency result was “inactive”.

For `Cc1ccc(C)c(S(=O)(=O)N2CCN(c3ncnc4sccc34)CC2)c1`, the Potency is 18.4 µM (active).

Take `CCOC(=O)N1CCN(C(=O)C2CCN(c3ncnc4c3sc3cccc(F)c34)CC2)CC1`: the Potency entry was “inactive”.

For the compound `O=C(O)CCCC(=O)Nc1ccccc1-n1ccnc1`, the Potency result is “inactive”.

On to `O=S(=O)(c1ccc(F)cc1)N1CCN(Cc2ccccc2C(F)(F)F)CC1`, for which the Potency result is “inactive”.

As to `COc1ccccc1C(=O)CSc1cccc[n+]1[O-]`, the Potency result was “inactive”.

As for `CSCCC(NC(=O)COc1ccccc1)C(=O)OCc1ccc(Cl)cc1` (centres undefined), the Potency entry is “inactive”.

Consider `O=C(Nc1cc(-c2ccccc2)nn1-c1ccccc1F)c1ccc([N+](=O)[O-])cc1`, for which the Potency entry is “inactive”.

Take `CCN(CC(=O)Nc1ccccc1C(=O)NC1CC1)Cc1cccs1`: the Potency entry is “inactive”.

Turning to `C=CC[C@@H](CC(=O)NCCO)C(=O)N[C@H](C)COC(=O)[C@@H](CC=C)CC(=O)OC(C)(C)C`, the Potency entry is “inactive”.

Take `Cc1cccc(NC(=O)C2CCCN2S(=O)(=O)c2ccc(F)cc2)c1C` (centres undefined): the Potency result was “inactive”.

In the case of `COc1ccc(C(=O)COC(=O)c2c(C)noc2C)cc1Cl`, the Potency result was “inactive”.

On to `Cn1c(=O)c2c(ncn2CC(COCc2ccccc2Cl)OCc2ccccc2Cl)n(C)c1=O` (centres undefined), for which the Potency is 13 µM (active).

As for `Cc1ccc(-c2noc(CC(c3ccccc3)c3ccccc3)n2)cc1`, the Potency entry is “inactive”.

Take `CC1CCCCC1NC(=O)Cn1c(=O)cnc2ccccc21` (centres undefined): the Potency entry is “inactive”.

`O=C1C=C(NS(=O)(=O)c2ccccc2)C(=O)c2ccccc21`: the Potency result was “inactive”.

Regarding `Cc1cccc(NC(=O)/C=C/c2ccc3c(c2)OCO3)n1`, the Potency result is “inactive”.

With `O=C(COC(=O)c1cc(S(=O)(=O)N2CCOCC2)ccc1Cl)NCCc1ccccc1`, the Potency result is “inactive”.

`C=C(C)CNc1cc(S(=O)(=O)N2CCOCC2)ccc1Oc1ccccc1`: the Potency result is “inactive”.

For the compound `Cc1cccc(C(=O)N[C@H](C(=O)NCc2cccs2)C(C)C)c1`, the Potency entry is “inactive”.
